Compounds without any hit were thinned out: in the full panel of roughly 79,000, 15% have a hit. Activity calls are given as the source filed them. Rule as the data show it: active = growth inhibition above about 70%; inactive = the rest.
Experiments:
[1] = NCI Yeast Anticancer Drug Screen. Data for the rad50 strain (AID 155);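 also: 0% = growth of vehicle-only cultures of the same strain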; settings: S. cerevisiae rad50 strain growth inhibition; at 50.0 µM; active compounds read high
In short: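 Relative growth inhibition (compound vs vehicle) was measured in yeast with a defined repair-gene alteration.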

[2] = NCI Yeast Anticancer Drug Screen. Data for the mec2-1 strain (AID 157); settings: S. cerevisiae mec2-1 strain, at 50.0 µM, active compounds read high
In short: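 Using mec2-1 yeast: add compound, measure growth, express inhibition versus vehicle-treated cultures.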

[3] = NCI Yeast Anticancer Drug Screen. Data for the sgs1 mgt1 strain (AID 161);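 also: 0% = growth of cultures given vehicle only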; settings: S. cerevisiae sgs1 mgt1 strain, at 50.0 µM, active compounds read high
In short: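 Percent growth inhibition was derived by comparing compound-exposed mutant yeast with vehicle-exposed cultures. The strain carries alterations in DNA damage repair.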

[4] = NCI Yeast Anticancer Drug Screen. Data for the cln2 rad14 strain (AID 165);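 also: 0% = growth equal to vehicle treated cultures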; settings: S. cerevisiae cln2 rad14 strain, at 50.0 µM, active compounds read high
In short: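 Yeast strain cln2 rad14, bearing defects in cell cycle control and DNA repair, serves as the test system; values reflect growth inhibition compared with vehicle.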

[5] = NCI Yeast Anticancer Drug Screen. Data for the bub3 strain (AID 167); settings: S. cerevisiae bub3 mutant strain, at 50.0 µM, active compounds read high
In short: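 Screening used yeast with an engineered genetic alteration affecting cell cycle control. Compound-exposed cultures were compared with vehicle cultures, and reduced growth was taken as inhibition.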

[6] = NCI Yeast Anticancer Drug Screen. Data for the mlh1 rad18 strain (AID 175); settings: S. cerevisiae mlh1 rad18 strain growth inhibition; at 50.0 µM; active compounds read high
In short: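 Steps: expose repair-defective yeast to compound; measure growth; express inhibition against vehicle-treated controls.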

Measured: growth inhibition

N#Cc1ccccc1CC(O)(c1ccccc1)c1ccccc1
inactive: [1] 36.5% | [2] -5.85% | [3] -7.75% | [4] 13.7% | [5] -10.2% | [6] 9.8%

Nc1cc2c(cc1/C=C1\CCNC1=O)OCO2
inactive: [1] -5.65% | [2] -12.1% | [3] -22.2% | [4] -6.6% | [5] -11.8% | [6] -4.85%

O=[N+]([O-])c1ccc(S(=O)(=O)SC(F)(F)F)cc1
inactive: [1] 14.7% | [2] 3.85% | [3] -1% | [4] -47.1% | [5] -3.25% | [6] 11.3%

O=c1ccc2ccc(O)c(O)c2o1
inactive: [1] -10.9% | [2] -5.3% | [3] 12.9% | [4] 18.1% | [5] 30.7% | [6] 1.5%

CC(=O)N(C)CCc1c[nH]c2ccccc12
inactive: [1] -18.4% | [2] -37.5% | [3] -33.9% | [4] 13.2% | [5] 9.85% | [6] -4.8%

CCCc1ccccc1NC(=O)NCCCl
inactive: [1] -1.75% | [2] -2.5% | [3] -0.5% | [4] -30.6% | [5] -12.9% | [6] 5.6%

CCOC(=O)c1ccc(NC(=S)NC(=O)c2cccc([N+](=O)[O-])c2)cc1
inactive: [1] -3.15% | [2] 6.55% | [3] 16.1% | [4] -12.8% | [5] 15.1% | [6] 15.2%

NC(=O)CCCCCCCCCCBr
inactive: [1] 15.6% | [2] 21.2% | [3] 8.85% | [4] 20.2% | [5] 22.8% | [6] 42.3%

COC(=O)C(Cc1[nH]c(N=Nc2ccc(Br)cc2)nc1N=Nc1ccc(Br)cc1)NC(C)=O (configuration not stated)
inactive: [1] 43% | [2] -1% | [3] 27.1% | [4] -11.1% | [5] -3.55% | [6] -5.25%

CCOc1ccc(NC(=O)c2c(N/N=C/c3ccc(OC)cc3)nc(=O)[nH]c2C)cc1
inactive: [1] -14.2% | [2] -31.5% | [3] -21.6% | [4] -8.7% | [5] -15.6% | [6] -28.7%

CN(C)c1ccc(N=Nc2ccc3nc[nH]c3c2)cc1
inactive: [1] -3.15% | [2] 6.65% | [3] 42% | [4] -6.1% | [5] -3.3% | [6] 26.5%

CCOC(=O)Cc1c(C)cc(C)cc1C
inactive: [1] 18.9% | [2] -6.3% | [3] -10.4% | [4] 3.35% | [5] 15.7% | [6] 10.4%

CCCNC(=O)CCC(=O)NS(=O)(=O)c1ccc(Cl)cc1
inactive: [1] -14.4% | [2] -3.05% | [3] 16.5% | [4] -16.4% | [5] 16.1% | [6] 7.15%

CCC/C(=N/NC(=O)C(N)=O)C(CC)C(=O)CCC(=O)N(Cc1ccccc1)Cc1ccccc1 (configuration not stated)
inactive: [1] -17.6% | [2] -15.6% | [3] -26.6% | [4] 10.8% | [5] -10.4% | [6] -21.3%

CCC(C)(C)C(O)c1ccc2c(c1)OCO2 (configuration not stated)
inactive: [1] -0.2% | [2] -13.2% | [3] 4.1% | [4] -7.65% | [5] 1.3% | [6] -28.5%

COc1ccccc1OCC(O)CNc1ccc(Cl)cc1C(=O)c1ccccc1 (configuration not stated)
inactive: [1] 3.25% | [2] 21.5% | [3] -8.8% | [4] -12% | [5] -2.7% | [6] -19.4%

O=C(O)CC1CCCNC1 (configuration not stated)
inactive: [1] -11.3% | [2] 1.95% | [3] -13.7% | [4] -18.6% | [5] -16% | [6] -16.3%

CC(C)(C)NN=C1C(C)(C)C(=NNC(C)(C)C)C1(C)C
inactive: [1] -24% | [2] -30.1% | [3] -13.8% | [4] 13.9% | [5] -23.1% | [6] -10.9%

COc1ccc(/C=C/c2ccc3ccccc3n2)cc1
inactive: [1] 3.3% | [2] -20.6% | [3] 1.65% | [4] -46.1% | [5] 9.45% | [6] -16%

C[S+]1C=C(c2ccccc2)SC=C1c1ccccc1 (configuration not stated)
inactive: [1] 35.2% | [2] 32.9% | [3] 59.6% | [4] 8.3% | [5] 47% | [6] 55%

O=C(OCC1OC(n2ccc(=O)[nH]c2=O)C(F)C1OC(=O)c1ccccc1)c1ccccc1 (configuration not stated)
inactive: [1] 24.1% | [2] 4.3% | [3] 8.6% | [4] 17.7% | [5] 7.15% | [6] 2.3%

CCOc1ncc(C(O)c2ccco2)c(OCC)n1 (configuration not stated)
inactive: [1] -0.85% | [2] 5.85% | [3] 5.7% | [4] -47.8% | [5] 3.15% | [6] -8%

CN(C)c1cccc(/C=C(\C#N)c2ccccc2)c1
inactive: [1] 2.85% | [2] 13.8% | [3] 35.5% | [4] 28.8% | [5] 54.1% | [6] 15.2%

Cc1ccc(C(C)C)cc1O
inactive: [1] 17.6% | [2] 9.5% | [3] 19.1% | [4] 27% | [5] 13.7% | [6] 32.4%

CC(C)C(N)C(=O)Nc1nncs1 (configuration not stated)
inactive: [1] 11.6% | [2] -2.15% | [3] -8% | [4] -10.1% | [5] -33.6% | [6] -28.6%

COC1(OC)CC(CCl)OC1(OC)OC (configuration not stated)
inactive: [1] -2.45% | [2] 0.25% | [3] 12.7% | [4] 1.55% | [5] 3.15% | [6] -4.5%

CCOC(=O)CC(=O)C1CCC2C3CC=C4CC(O)CCC4(C)C3CCC12C (configuration not stated)
inactive: [1] 36.5% | [2] 8.3% | [3] 47.4% | [4] 25.9% | [5] 2.1% | [6] 33.9%

Brc1ccc(-c2ccc(-c3ccc(Br)cc3)s2)cc1
inactive: [1] 30.4% | [2] 13.8% | [3] 36.5% | [4] 19.8% | [5] -1.55% | [6] 4%

C[N+](C)(C)C12CCCCCC1SC2 (configuration not stated)
inactive: [1] 15.6% | [2] 6.7% | [3] 9.55% | [4] -26.6% | [5] -16.1% | [6] 5.1%

CCCCC1(CO)NC(=O)NC1=O (configuration not stated)
inactive: [1] -4.5% | [2] -13.9% | [3] -8.7% | [4] 8.95% | [5] 2.75% | [6] -1.4%

O=C1/C(=C/c2ccccc2)CN(C(=O)CCN2CCOCC2)C/C1=C\c1ccccc1
inactive: [1] 34.2% | [2] 7.15% | [4] 31.6% | [5] 66.8%
active: [3] 73% | [6] 86.8%

COc1ccc2nc(C(C)(O)c3ccccc3)ccc2c1 (configuration not stated)
inactive: [1] -1.6% | [2] -8.15% | [3] 6% | [4] -6.85% | [5] 2.65% | [6] -29.1%

O=C(O)/C=C/c1c2ccc(=O)c(O)c-2oc2c(O)c(O)ccc12
inactive: [1] 36.4% | [2] 24.4% | [3] 13.9% | [4] -23.9% | [5] 10.2% | [6] 44.8%

COc1ccc(C(O)C(C)(C(=O)O)c2ccccc2)cc1 (configuration not stated)
inactive: [1] 2.95% | [2] 2.25% | [3] 4.6% | [4] -6.35% | [5] -5.05% | [6] 8.55%

CCN(CC)CCOC(=O)c1cc(C(C)O)nc2ccccc12 (configuration not stated)
inactive: [1] 0.6% | [2] 12.3% | [3] -10.5% | [4] 0.55% | [5] 21.6% | [6] -7.1%

O=C(/C=C/c1ccsc1)c1ccsc1
inactive: [1] -38.9% | [2] -51.9% | [3] -22.9% | [4] 3.6% | [5] 9.5% | [6] -3.05%

CC1(C)OC2(C)CCC1C1C2N1C(=O)Nc1cccc2ccccc12 (configuration not stated)
inactive: [1] -9% | [2] -9.5% | [3] -1.35% | [4] -6.5% | [5] -3.75% | [6] -22.8%

C=CSC(=S)Sc1ccccc1
inactive: [1] 25.6% | [2] 28.4% | [3] -1.15% | [4] 3.45% | [5] 19% | [6] 12.9%

O=C1NCCS(=O)(=O)N2CCC[C@@H]12
inactive: [1] 54.4% | [2] -20% | [3] 5.1% | [4] 21.4% | [5] -19.6% | [6] -14.9%

O=C(CCl)NCCc1ccccc1
inactive: [1] 17.5% | [2] 5.6% | [3] -0.4% | [4] 12.8% | [5] 24.8% | [6] 1.1%

O=C1CCCC(=O)c2c(O)ccc(O)c21
inactive: [1] 4.4% | [2] -4.15% | [3] 9.5% | [4] -3.4% | [5] 10.7% | [6] 5.65%

CN(C)Cc1c(-c2ccc(Br)cc2)oc(-c2ccc(Br)cc2)c1Br
inactive: [1] -31.1% | [2] -8.7% | [3] -13.9% | [4] -10.4% | [5] 4.5% | [6] 7.2%

— PubChem BioAssay (NCI)
